The source of these data is PubChem BioAssay (Tox21).

Several values for one entry are separate records, joined by “and”; a condition that tells them apart may be missing. Identical values can stand only once. A number with no mark means an inactive call. Records with an inconclusive call do not appear. Activity calls are given as the source filed them. The call rests on the fitted dose curve.
On the % scale 0 is the no-effect control and ±100 the full control effect; potency means the concentration at half of the fitted maximal effect.

Sequence of Acetylcholinesterase (Homo sapiens) (P22303 whole entry, looked up): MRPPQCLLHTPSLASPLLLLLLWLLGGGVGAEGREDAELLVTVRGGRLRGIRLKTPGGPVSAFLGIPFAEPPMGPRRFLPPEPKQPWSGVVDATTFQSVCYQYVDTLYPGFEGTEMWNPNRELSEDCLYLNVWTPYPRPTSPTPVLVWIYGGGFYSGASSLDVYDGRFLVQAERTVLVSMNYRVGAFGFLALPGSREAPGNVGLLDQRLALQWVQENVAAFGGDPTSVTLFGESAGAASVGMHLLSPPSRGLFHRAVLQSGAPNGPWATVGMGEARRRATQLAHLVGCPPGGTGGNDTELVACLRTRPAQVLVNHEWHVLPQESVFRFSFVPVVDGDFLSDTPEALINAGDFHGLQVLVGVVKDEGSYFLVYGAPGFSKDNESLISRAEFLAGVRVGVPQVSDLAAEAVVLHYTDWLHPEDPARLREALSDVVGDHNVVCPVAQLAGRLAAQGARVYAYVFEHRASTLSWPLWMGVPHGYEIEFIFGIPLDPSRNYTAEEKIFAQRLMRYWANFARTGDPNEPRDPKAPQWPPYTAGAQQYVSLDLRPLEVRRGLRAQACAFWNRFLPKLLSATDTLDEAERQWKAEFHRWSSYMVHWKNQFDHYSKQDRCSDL

The first experiment addresses Acetylcholinesterase (Homo sapiens) (UniProt P22303). The experiment can be described thus: Acetylcholinesterase (AChE) small molecule antagonists: colormetric cell-based qHTS assay (AID 1347395). Further: nearly all actives have a fitted effect of over 30% in size. The note with it: SH-SY5Y cells AChE activity, colorimetric (Ellman); series mostly up to 115 µM; activity, negative = inhibition: at the top concentration. The method, boiled down:
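After overnight attachment at 37 C, SH-SY5Y cells get 30 min compound exposure; detection cocktail (acetylthiocholine, DTNB) then incubates 90 min at 37 C, and absorbance reflects AChE-generated thiocholine.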
A general note: qHTS replaces the single test concentration by a dilution series.
`CCCC(=O)O`: the Potency result is “inactive”.

As to `Cc1ccc(/C(=C\CN2CCCC2)c2ccccn2)cc1`, the “activity, negative = inhibition” value is -0.841% [at 52.9 µM].

Consider `CCCC1O[C@@H]2C[C@H]3[C@@H]4CCC5=CC(=O)C=C[C@]5(C)[C@H]4[C@@H](O)C[C@]3(C)[C@]2(C(=O)CO)O1` (stereo not given in full), for which the Potency result is “inactive”.

For the molecule `CCCCCCCCCCCCSC#N`, the “activity, negative = inhibition” value was 10.5%.

On to `CC(C)(C)c1cc(O)c(C(C)(C)C)cc1O`, for which the “activity, negative = inhibition” value is -0.166%.

As to `O=C(Nc1ccc(Cl)c(Cl)c1)C1CC1`, the “activity, negative = inhibition” value was -3.63% [at 52.9 µM].

In the case of `O=C(Nc1ccc([N+](=O)[O-])cc1Cl)c1cc(Cl)ccc1O`, the Potency entry is “inactive”.

As for `O=S(=O)(c1cccc2cnccc12)N1CCCNCC1`, the “activity, negative = inhibition” value is -1.42% [at 52.9 µM].

On to `Oc1ccccc1C=NCc1ccccc1`, for which the “activity, negative = inhibition” value is -0.969% [at 52.9 µM].

Take `O=C(c1cc(O)c(O)c(O)c1)c1ccc(O)c(O)c1O`: the Potency entry is “inactive”.

In the case of `COC(=O)C1=C(C)NC(C)=C(C(=O)OC)C1c1ccccc1[N+](=O)[O-]`, the Potency entry was “inactive”.

For `CC1=C(C(=O)O)N2C(=O)[C@@H](NC(=O)[C@H](N)c3ccccc3)[C@H]2SC1`, the “activity, negative = inhibition” value is -1.85% [at 52.9 µM].

Consider `CCCCNC(=S)NCCCC`, for which the “activity, negative = inhibition” value is 0.0422%.

For `O=c1[nH]cccc1O`, the “activity, negative = inhibition” value is 0.208%.

Consider `CCCCCCCC(C)=O`, for which the “activity, negative = inhibition” value is -0.257%.

As for `CCOc1ccc2nc(N)sc2c1`, the “activity, negative = inhibition” value was 10.2%.

For the molecule `COc1ccc(CCN(C)CCCC(C#N)(c2ccc(OC)c(OC)c2)C(C)C)cc1OC` (stereo not given), the Potency entry is “inactive”.

Consider `CC(C)NCC(O)COc1ccc(CC(N)=O)cc1` (stereo not given), for which the “activity, negative = inhibition” value was -0.391%.

On to `c1ccc2cc3ccccc3cc2c1`, for which the Potency result is “inactive”.

For the molecule `CC(C)(C)NCC(O)c1ccc(O)c(CO)c1` (stereo not given), the Potency entry is “inactive”.

In the case of `CC/C=C\CCO`, the “activity, negative = inhibition” value is 2.65%.

For the molecule `O=C(O)CCS`, the “activity, negative = inhibition” value is 1.3%.

Regarding `CC(C)(C)NC(=O)[C@@H]1C[C@@H]2CCCC[C@@H]2CN1C[C@@H](O)[C@H](Cc1ccccc1)NC(=O)[C@H](CC(N)=O)NC(=O)c1ccc2ccccc2n1`, the “activity, negative = inhibition” value was -0.388%.

Turning to `CCCCCCN`, the “activity, negative = inhibition” value is 2.35%.

`CCN(CC)S(=O)(=O)c1ccc(C(=O)O)cc1`: the “activity, negative = inhibition” value is -1.83% [at 52.9 µM].

With `C=COC(=O)C(C)(CC)CCC(C)C` (stereo not given), the “activity, negative = inhibition” value was -2.56%.

For `CCCCCCCCCCCCCOS(=O)(=O)O`, the “activity, negative = inhibition” value was -3.01%.

Take `C[N+]1(C)CCC(OC(=O)C(O)(c2ccccc2)C2CCCC2)C1` (stereo not given): the “activity, negative = inhibition” value was -0.168% [at 52.9 µM].

With `O=C(O)CCC(=O)c1ccc(-c2ccccc2)cc1`, the “activity, negative = inhibition” value is 0.993% [at 52.9 µM].

For the molecule `OCc1cccnc1`, the Potency entry is “inactive”.

`CCCCCCCCCCCCCCCCCC(=O)OCC(O)CO` (stereo not given): the Potency result was “inactive”.

With `Cc1ccc2c(n1)Oc1ccc(C(C)C(=O)OCC(=O)N(C)C)cc1C2` (stereo not given), the Potency was 15.5 µM (active) and 12.3 µM (active).

On to `Cc1ccc(C=O)cc1C`, for which the “activity, negative = inhibition” value was -3.06%.

For `C=CC(=O)OCCOCCOCCOCCOC(=O)C=C`, the Potency entry was “inactive”.

Turning to `OCCCCC(O)CO` (stereo not given), the “activity, negative = inhibition” value is -0.465%.

In the case of `CC1CCc2cc(F)cc3c(=O)c(C(=O)O)cn1c23` (stereo not given), the “activity, negative = inhibition” value was 0.925% [at 52.9 µM].

For the molecule `CCCCCCCC/C=C\CCCCCCCC(=O)OCCOC(=O)CCCCCCC/C=C\CCCCCCCC`, the “activity, negative = inhibition” value is -7.26%.

Turning to `CCCCN(C)C`, the “activity, negative = inhibition” value was -5.18%.

With `COc1nc(C)nc(N)n1`, the “activity, negative = inhibition” value is -4.2%.

For `c1cc(N(CC2CO2)CC2CO2)ccc1Cc1ccc(N(CC2CO2)CC2CO2)cc1` (stereo not given), the “activity, negative = inhibition” value was -2.94%.

For the next experiment the target is unchanged. The experiment can be described thus: Acetylcholinesterase (AChE) small molecule antagonists: enzyme-based qHTS assay (AID 1347397). Further: nearly all actives have a fitted effect of over 55% in size. The note with it: Potency: AChE enzyme activity inhibition; outcome: AChE enzyme activity inhibition; series mostly up to 115 µM; activity change, negative = inhibition: at the top concentration. Summed up: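 Enzyme inhibition was scored from DTNB-detected thiocholine formed by recombinant human AChE acting on acetylthiocholine. The 30 min compound preincubation and 10 min substrate reaction were both run at room temperature, with DMSO as vehicle control.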
On to `CCCC(=O)O`, for which the Potency result is “inactive”.

As to `Cc1ccc(/C(=C\CN2CCCC2)c2ccccn2)cc1`, the “activity change, negative = inhibition” value was 1.77% [at 53 µM].

For the molecule `CCCC1O[C@@H]2C[C@H]3[C@@H]4CCC5=CC(=O)C=C[C@]5(C)[C@H]4[C@@H](O)C[C@]3(C)[C@]2(C(=O)CO)O1` (stereo not given in full), the Potency result was “inactive”.

As to `CCCCCCCCCCCCSC#N`, the “activity change, negative = inhibition” value was 3.2%.

In the case of `CC(C)(C)c1cc(O)c(C(C)(C)C)cc1O`, the “activity change, negative = inhibition” value is 0.397%.

`O=C(Nc1ccc(Cl)c(Cl)c1)C1CC1`: the “activity change, negative = inhibition” value was -1.54% [at 53 µM].

As for `O=C(Nc1ccc([N+](=O)[O-])cc1Cl)c1cc(Cl)ccc1O`, the Potency result was “inactive”.

Regarding `O=S(=O)(c1cccc2cnccc12)N1CCCNCC1`, the “activity change, negative = inhibition” value was 3.96% [at 53 µM].

As for `Oc1ccccc1C=NCc1ccccc1`, the “activity change, negative = inhibition” value was 1.51% [at 53 µM].

In the case of `O=C(c1cc(O)c(O)c(O)c1)c1ccc(O)c(O)c1O`, the Potency entry was “inactive”.

`COC(=O)C1=C(C)NC(C)=C(C(=O)OC)C1c1ccccc1[N+](=O)[O-]`: the Potency entry is “inactive”.

Consider `CC1=C(C(=O)O)N2C(=O)[C@@H](NC(=O)[C@H](N)c3ccccc3)[C@H]2SC1`, for which the “activity change, negative = inhibition” value is -1.39% [at 53 µM].

For `CCCCNC(=S)NCCCC`, the “activity change, negative = inhibition” value was 2.25%.

Turning to `O=c1[nH]cccc1O`, the “activity change, negative = inhibition” value was 0.136%.

Consider `CCCCCCCC(C)=O`, for which the “activity change, negative = inhibition” value was -0.0061%.

As to `CCOc1ccc2nc(N)sc2c1`, the “activity change, negative = inhibition” value was 0.544%.

Turning to `COc1ccc(CCN(C)CCCC(C#N)(c2ccc(OC)c(OC)c2)C(C)C)cc1OC` (stereo not given), the Potency result was “inactive”.

As for `CC(C)NCC(O)COc1ccc(CC(N)=O)cc1` (stereo not given), the “activity change, negative = inhibition” value was 0.968%.

On to `c1ccc2cc3ccccc3cc2c1`, for which the Potency entry was “inactive”.

With `CC(C)(C)NCC(O)c1ccc(O)c(CO)c1` (stereo not given), the Potency entry is “inactive”.

As to `CC/C=C\CCO`, the “activity change, negative = inhibition” value is 0.696%.

Consider `O=C(O)CCS`, for which the “activity change, negative = inhibition” value was 0.409%.

As for `CC(C)(C)NC(=O)[C@@H]1C[C@@H]2CCCC[C@@H]2CN1C[C@@H](O)[C@H](Cc1ccccc1)NC(=O)[C@H](CC(N)=O)NC(=O)c1ccc2ccccc2n1`, the “activity change, negative = inhibition” value was 0.136%.

Take `CCCCCCN`: the “activity change, negative = inhibition” value was -0.136%.

Take `CCN(CC)S(=O)(=O)c1ccc(C(=O)O)cc1`: the “activity change, negative = inhibition” value was 2.7% [at 53 µM].

For `C=COC(=O)C(C)(CC)CCC(C)C` (stereo not given), the “activity change, negative = inhibition” value was 1.26%.

`CCCCCCCCCCCCCOS(=O)(=O)O`: the “activity change, negative = inhibition” value is -21.4%.

In the case of `C[N+]1(C)CCC(OC(=O)C(O)(c2ccccc2)C2CCCC2)C1` (stereo not given), the “activity change, negative = inhibition” value is -0.0054% [at 53 µM].

For the molecule `O=C(O)CCC(=O)c1ccc(-c2ccccc2)cc1`, the “activity change, negative = inhibition” value was -0.27% [at 53 µM].

Turning to `OCc1cccnc1`, the Potency result was “inactive”.

With `CCCCCCCCCCCCCCCCCC(=O)OCC(O)CO` (stereo not given), the Potency result was “inactive”.

As to `Cc1ccc2c(n1)Oc1ccc(C(C)C(=O)OCC(=O)N(C)C)cc1C2` (stereo not given), the Potency was 15.5 µM (active).

Turning to `Cc1ccc(C=O)cc1C`, the “activity change, negative = inhibition” value was 1.97%.

As for `C=CC(=O)OCCOCCOCCOCCOC(=O)C=C`, the Potency entry is “inactive”.

On to `OCCCCC(O)CO` (stereo not given), for which the “activity change, negative = inhibition” value was -1.31%.

For the molecule `CC1CCc2cc(F)cc3c(=O)c(C(=O)O)cn1c23` (stereo not given), the “activity change, negative = inhibition” value is -0.0669% [at 53 µM].

Take `CCCCCCCC/C=C\CCCCCCCC(=O)OCCOC(=O)CCCCCCC/C=C\CCCCCCCC`: the “activity change, negative = inhibition” value was -4.23%.

`CCCCN(C)C`: the “activity change, negative = inhibition” value is 0.817%.

In the case of `COc1nc(C)nc(N)n1`, the “activity change, negative = inhibition” value was 0.691%.

Take `c1cc(N(CC2CO2)CC2CO2)ccc1Cc1ccc(N(CC2CO2)CC2CO2)cc1` (stereo not given): the “activity change, negative = inhibition” value is 0.129%.
